# From PubChem BioAssay (NCATS)
# Inconclusive results are not listed. Where a call stands in place of a potency, no number is given. The source made the active and inactive calls. Calls come from the whole dose curve; as a rule, active = well fitted curve in the direction sought with a large enough effect; inconclusive = small, poorly fitted or top-dose-only effect, or another doubt; inactive = no such curve, though single readings can be large; an effect the other way counts as inactive or inconclusive.
# Columns and labels:
# [1] = biological target: Aldehyde dehydrogenase, mitochondrial (Homo sapiens) (UniProt P05091); experiment: qHTS for Inhibitors of the Aldehyde Dehydrogenase Family (ALDH2) Primary screen (AID 2061308); note: nearly all actives have a fitted effect of over 55% in size
# [2] = biological target: Retinaldehyde dehydrogenase 3 (Homo sapiens) (UniProt P47895); experiment: qHTS for Inhibitors of the Aldehyde Dehydrogenase Family (ALDH1A3) Primary screen (AID 2061315)
Compound,Potency [1],Potency [2]
CCOc1ccc(CCNC(=O)C2=C(C)OCCO2)cc1OCC,inactive,inactive
C/C1=C\CC(C)(C)/C=C/C/C(C(=O)O)=C/CC1,inactive,inactive
Cn1nnnc1Sc1ncnc2scc(-c3ccccc3Br)c12,inactive,inactive
CC1(C)CC2CC(C)(CN2S(=O)(=O)c2ccc(C(=O)Nc3ccc(Cl)cc3)cc2)C1 (stereo not drawn),inactive,inactive
Cc1ccc(C(=O)NCC(=O)OC(C(=O)Nc2cc(C(F)(F)F)ccc2Cl)c2ccccc2)cc1 (stereo not drawn),inactive,inactive
O=C(Nc1ccc(-c2nc3ccccc3[nH]2)cc1)Nc1ccc2c(c1)OCCO2,inactive,inactive
O=C1CCc2cc(S(=O)(=O)Nc3cccc(F)c3)ccc2N1,inactive,inactive
O=C1CCC2=C1C1(CCCC1)N=C(Nc1nc3ccccc3o1)N2,inactive,inactive
Cc1nc(NCc2ccccc2)c2nc(-c3ccccc3)n(CCN3CCCC3)c2n1,inactive,inactive
O=C(Nc1ccc(Cl)c(C(F)(F)F)c1)Nc1nnc(-c2ccncc2)s1,inactive,inactive
Cc1ccc(S(=O)(=O)Nc2ccccc2C(=O)Nc2cccc(-c3ccccc3)c2)cc1,inactive,inactive
COc1ccc(C2Nc3cccc(OC)c3C(=O)N2Cc2ccco2)cc1COc1c(C)cc(NC(C)=O)cc1C (stereo not drawn),inactive,inactive
C#CCOc1ccc(C(C)=O)cc1-c1nnc2n1N=C(c1ccc(OC)c(O[C@@H]3CCOC3)c1)CS2,inactive,inactive
Cc1cccc(Cn2ncc3c4sc(C)cc4n(C)c3c2=O)c1,inactive,inactive
Cc1ccccc1C(=O)N1CCc2cc(-c3nc(NC(=O)CC4CCCCC4)sc3C)ccc21,inactive,inactive
O=C(N[C@H]1CCN(C(=O)c2cc(C(F)(F)F)cc(C(F)(F)F)c2)[C@H](Cc2ccc(Cl)cc2)C1)c1ccnc2ccccc12,inactive,inactive
O=C(NCCc1nc2ccccc2n1CCO)C1CCCCC1,inactive,inactive
O=S(=O)(c1ccc2c(c1)OCCO2)N1CCN(S(=O)(=O)c2ccc3c(c2)OCCO3)CC1,inactive,inactive
CN(C)C(=O)C1CCN(c2nc(-c3ccc(Br)cc3)cs2)CC1,inactive,inactive
COc1cccc(C2c3c(ncn(-c4ccc(Br)cc4)c3=N)Oc3ccc4ccccc4c32)c1 (stereo not drawn),inactive,inactive

Compound,Potency [1],Potency [2]
O=C(Nc1ccc(S(=O)(=O)Nc2nccs2)cc1)c1cc(-c2ccccc2)nc2ccccc12,inactive,inactive
CCOC(=O)c1ccoc1-c1ccc2ncnc(NCc3csc(C)n3)c2c1,inactive,inactive
O=C(Cn1nc(C2CC2)ccc1=O)NCCc1ccccc1,inactive,inactive
Nc1ccc(S(=O)(=O)N2CCCN(S(=O)(=O)c3ccc4c(c3)OCCO4)CC2)cc1,inactive,inactive
O=C(Cn1nc(-c2ccc(OC(F)(F)F)cc2)ccc1=O)NCCc1ccccc1,inactive,inactive
CN1CCOc2ccc(S(=O)(=O)N3CCN(S(=O)(=O)c4c(F)cccc4F)CC3)cc21,inactive,inactive
CCCCNC(=S)NCCCc1cnc[nH]1,inactive,inactive
Cc1cc(N[S+](=O)([O-])c2ccc(NC(=O)Cc3ccc4c(c3)CCCC4)cc2)no1,inactive,inactive
CCOc1ccc(CCNC(=O)c2cc3sccc3n2Cc2ccccc2)c(F)c1OCC,inactive,inactive
Cc1cc(C)n2ncc(C(=O)Nc3ccc(C(F)(F)F)cc3)c2n1,inactive,inactive
CNc1cc2c(cc1S(=O)(=O)Nc1ccc(C)c(C)c1)CCC(=O)N2,inactive,inactive
Cc1nc(NCc2ccccc2)c2nc(-c3ccccc3)n(CCCN3CCOCC3)c2n1,inactive,inactive
Cc1ccc(-c2cc(C(=O)Nc3cccc(Cl)c3)c3ccccc3n2)cc1C,inactive,inactive
CC(=O)Nc1sc2c(c1C(O)c1nc3ccccc3s1)CCN(C(C)C)C2 (stereo not drawn),inactive,inactive
CC(C)CN1CC2=C(C1=O)C(c1ccccc1Cl)N=C(Nc1nc3ccccc3o1)N2 (stereo not drawn),inactive,inactive
Cc1cccc(CNc2ncnc3ccc(-c4ccoc4)cc23)c1,inactive,inactive
O=C(Cc1ccc(Cl)c(Cl)c1)Nc1ccc([S+](=O)([O-])Nc2ccccn2)cc1,inactive,inactive
O=C(Cc1ccccc1)Nc1sc2c(c1C(=O)Nc1ccc(Cl)cc1)CCOC2,inactive,inactive
C=C1CC[C@H]2C(=C)CC[C@H]3C(=C)C(=O)O[C@@H]3[C@@H]12,inactive,inactive
